Results filed as inconclusive are left out. Values without a mark were called inactive. Active and inactive are the calls of the source. Calls follow the shape of the dose curve; as a rule, active = well fitted activation curve with a large enough effect; inconclusive = small, poorly fitted or top-dose-only effect; inactive = flat fitted curve, though single readings scatter. Where a SMILES comes first, the peptide text is derived from it. The star is where a group is joined. βNA = c1ccc2cc(N*)ccc2c1; Cbz = O=C(OCc1ccccc1)*
Assay: Primary redox qHTS assay for identification of artifact compounds. (AID 1845223)
Conditions: Amplex Red/HRP redox cycling with DTT, fluorescence; series mostly up to 53.8 µM; redox activity (% of DA3003): at the top concentration
Text: PI: Alexander Tropsha Ph.D.
UNC Eshelman School of Pharmacy
University of North Carolina, Chapel Hill, North Carolina
Hits from high-throughput screening (HTS) of chemical libraries are often false positives due to their interference with the assay detection technology. In response to this problem, we generated the largest publicly available library of chemical liabilities and developed a free webtool to predict HTS artifacts, both of which are described herein. More specifically, we generated, curated, and integrated HTS datasets for thiol reactivity, redox activity, and luciferase (firefly and nano) activity. Using these curated datasets, we developed and validated several Quantitative Structure-Interference Relationship (QSIR) models to predict nuisance behavior. […] These models were employed for virtual profiling of the National Center for Advancing Translational Science's (NCATS) in-house library, and 256 compounds for each assay were selected for the experimental validation of nuisance behavior. The BA for these external predictions ranged from 58 to 78% for compounds within the applicability domains of the models. […] The models developed in this study, along with aggregation models previously developed by our group (SCAM Detective) were implemented in "Liability Predictor," an online tool which may be used as part of chemical library design or for triaging HTS hits. Both the models and the curated datasets are publicly available at https://liability.mml.unc.edu/.
SEQUENCE No. (e.g., 1, 2, 3, etc.); […] (e.g., Cells, Incubation, Reagent, etc.); VALUE; DESCRIPTION.
1; Reagent; 3 uL; Amplex Red and HRP mixture.
2; Compounds and control; 16 nL; Kalypsis pin tool (Wako USA) equipped with a 1536-well pin head. […]
6; Detection; Fluorescence, ViewLux microplate reader, 525 nm excitation, 598 nm emission.
NOTES (numbers refer to Sequence numbers above)
1. 3 uL of a mixture containing Amplex Red (25 uM final concentration) and horseradish peroxidase (HRP; 250 mU/mL final concentration) in assay buffer (HBSS) was dispensed into all wells of a 1536-well assay plate (solid-bottom black plate; Greiner Bio One, Monroe, NC).
2. A Wako Pin-tool (Wako Automation, Richmond, VA) was used to transfer 16 nL of compounds (consisting of 7-plates in qHTS format, final concentration range 18.3 nM to 114 uM) or control DA3003 (final concentration range 1.22 nM to 40 uM).
3. 15 min. incubation at room temperature protected from light.
4. 1 uL of DTT (prepared fresh; final concentration 250 uM) was dispensed for a final assay volume of 4 uL.
5. Plates were centrifuged (121xg, 15 seconds) and incubated for 30 minutes at room temperature protected from light.
6. Samples were read for fluorescence (Ex/Em = 525(20)/598(25) nm) on a ViewLux CCD imager (PerkinElmer). Data were normalized to DMSO (0% activity) and DA3003 (10 uM final concentration; 100% activity) and the resulting percent inhibition data were fitted to a 4-parameter Hill equation using NCATS in-house software.
Potency is read from the fitted curve at half-maximal effect.

SMILES	Potency	redox activity (% of DA3003)
C[C@@H]1O[C@@H](O[C@H]2[C@H](Oc3cc(O)c(C(=O)CCc4ccc(O)cc4)c(O)c3)O[C@H](CO)[C@@H](O)[C@@H]2O)[C@H](O)[C@H](O)[C@H]1O	10.6 µM (active)	–
C=C1C2CCC3C(CCC4[C@@]3(C)CCC[C@@]4(C)C(=O)O)(C2)[C@@H]1OC(=O)/C(C)=C\C (stereo not given in full)	–	10.5% [at 25.6 µM]
COc1cccc(C(=O)NCCNc2nc3cc(C)cc(C)c3cc2C#N)c1	–	-6.46%
COc1ccc(-n2[nH]c3c(cnc4ccccc43)c2=O)cc1	–	-0.457%
Oc1ccc2c(-c3c(-c4ccccn4)nn4c3CCC4)ccnc2c1	–	-4.23%
C=CC(C)(O)CC/C=C(\C)COC1O[C@H](CO)[C@@H](O)[C@H](O)[C@H]1O (stereo not given in full)	–	-17.4%
O=C(OCC1=CC(Cl)C(O)C(OC(=O)c2ccccc2)C1O)c1ccccc1 (stereo not given)	–	4.21% [at 25.6 µM]
CC1C(=O)OCC2=CC[N+]3([O-])CCC(OC(=O)C(C)(O)C1(C)O)C23 (stereo not given)	–	-10.6%
CC(=O)OC12CC(C)C(OC(=O)c3ccccc3)C1/C=C(/C)C(OC(=O)c1ccccc1)CC(=O)C(C)(C)/C=C/C(C)C2=O (stereo not given)	–	8.01% [at 25.6 µM]
Cn1cc(Nc2cnccc2C(=O)O)c2cccnc21	–	0.278%
C/C1=C\CC(C)(C)/C=C/C/C(C(=O)O)=C/CC1	–	8.1%
CC1=CCC[C@@H]2[C@@](C)(CCc3ccoc3)[C@H](C(=O)O)CC[C@@]12C	–	4.54%
C=C1CC[C@H]2[C@@](C)(CCC(OC3OC(CO)C(O)C(O)C3O)[C@@]2(C)CO)C1C(=O)CC1=CCOC1=O (stereo not given in full)	–	-16.7% [at 25.6 µM]
C/C(=C\CCC(C)(C)O)CCO[C@@H]1O[C@H](CO[C@@H]2O[C@@H](C)[C@H](O)[C@@H](O)[C@H]2O)[C@@H](O)[C@H](O)[C@H]1O	–	-0.323% [at 25.6 µM]
CC1(C)Oc2ncnc(N)c2N=C1c1ccc(C2CCC(CC(=O)O)CC2)cc1 (stereo not given)	–	4.35%
CC(=O)O[C@@H]1C(=O)C(C)=C(CCC(C)CC(=O)O)[C@@]2(C)CCCC(C)(C)C12 (stereo not given in full)	–	11.8%
CC(=O)OC1CCC2(C)C(CCC3(C)C2CC=C2C4CC(C)(C)CCC4(C)CCC23C)C1(C)C(=O)O (stereo not given)	–	-4.44% [at 25.6 µM]
CC(C)CC(NC(=O)OCc1ccccc1)C(=O)NC(CC(C)C)C(=O)NC(CCC(=O)O)C(=O)Nc1ccc2ccccc2c1 (stereo not drawn) (Cbz-Leu-Leu-Glu-βNA; configuration not given here)	–	6.14%
C/C=C(\C)C(=O)OC[C@H]1O[C@H](O[C@H]2O[C@H](CO)[C@@H](O)[C@H](O)[C@H]2O[C@@H]2O[C@H](CO)[C@@H](O)[C@H](O)[C@H]2O)[C@H](O[C@@H]2O[C@H](CO)[C@@H](O)[C@H](O)[C@H]2O)[C@@H](O)[C@@H]1O	–	-11.5% [at 25.6 µM]
C=C1C[C@]23C[C@@]1(O)CC[C@H]2[C@@]12C=C[C@H](O)[C@@](C)(C(=O)O1)[C@H]2[C@@H]3C(=O)O	–	-11.3%

SMILES	Potency	redox activity (% of DA3003)
CO[C@@H]1[C@]2(O)C(=O)N3/C=C\C(C)(C)c4[nH]c5ccccc5c4/C=C\3C(=O)N2[C@]23[C@H](CO)C(C)(C)N2c2ccccc2[C@]13O	–	5.57% [at 25.6 µM]
CC(C)C1CCC(C(=O)N[C@@H](Cc2ccccc2)C(=O)O)CC1 (stereo not given in full)	–	11.6%
C=C(C(=O)O)[C@@H]1CC[C@@]2(C)CC[C@@H](O)C(=C)C2C1 (stereo not given in full)	–	0.878%
C/C(=C\CCC(C)C1CC(O)C2(C)C3CCC4C(C)(C)C(OC5OCC(O)C(O)C5O)CCC45CC35CC(O)C12C)C(=O)O (stereo not given)	–	-5.41% [at 25.6 µM]
CC1=CC(=O)CC(C)(C)[C@@]1(O)/C=C/C(C)O[C@@H]1O[C@H](CO)[C@@H](O)[C@H](O)[C@H]1O (stereo not given in full)	–	-17.7% [at 25.6 µM]
C=C1C(=O)O[C@@H]2/C=C(\C)CC/C=C(\C(=O)O[C@@H]3O[C@H](CO)[C@@H](O)[C@H](O)[C@H]3O)CC[C@@H]12	–	-8.67% [at 25.6 µM]
COc1ccc(C2COc3cc(O)ccc3C2)c(O)c1OC (stereo not given)	–	-4.22%
Nc1nc(COC(=O)c2ccc([N+](=O)[O-])cc2)nc(Nc2ccccc2)n1	–	-0.602%
CC1=C[C@H](O)[C@H]2C(C)(C)CCC[C@]2(C)[C@@]1(O)CO	–	-8.49%
C=C1CC23CC1CCC2C12OC(=O)C(C)(C(O)CC1O)C2C3C(=O)O (stereo not given)	–	-3.43%
Nc1ncnc2c1ncn2[C@H]1O[C@@H](C(=O)N2CCN(CC(=O)Nc3cccc4c3CNC4=O)CC2)[C@H](O)[C@@H]1O	–	1.22%
OC[C@H]1O[C@@H](OC[C@H]2O[C@@H](OCc3ccccc3)[C@H](O)[C@@H](O)[C@@H]2O)[C@H](O)[C@@H](O)[C@@H]1O	–	-0.227% [at 25.6 µM]
C/C=C(\C)C(=O)OCC1OC(OC2OC(CO)C(O)C(O)C2O)C(O)C(O)C1O (stereo not given)	–	-17.2% [at 25.6 µM]
C[C@]1(C2CCCC2)Cc2cc(OCC(=O)O)c(Cl)c(Cl)c2C1=O	–	8.76%
CC(=O)OCC1OC(OC2COC(OC3COC(OC4C(OC5C(CO)OC(OC6CCC7(C)C(CCC8(C)C7CC=C7C9CC(C)(C)CCC9(C(=O)OC9OC(CO)C(O)C(O)C9OC9OCC(OC%10OCC(O)(CO)C%10O)C(O)C9O)C(O)CC78C)C6(C)C)C(O)C5O)OCC(O)C4O)C(O)C3O)C(O)C2O)C(OC(=O)/C=C/c2ccccc2)C(O)C1OC(C)=O (stereo not given)	–	-4.05% [at 6.41 µM]
C[C@@H]1[C@H](O)[C@@H]2OC(=O)C3=C2[C@H](CCC3)[C@@]12C[C@@H](c1ccoc1)OC2=O	–	0.466%
COC(=O)C1=COC(O[C@@H]2O[C@H](CO)[C@@H](O)[C@H](O)[C@H]2O)C2C(C)C(=O)CC12 (stereo not given in full)	–	-11%
CC1(C)CC2C(O)C3=C(CC(C)(O)C2C1)C(=O)OC3 (stereo not given)	–	-12.9%
OC[C@H]1O[C@@H](OCCc2ccccc2)[C@H](O)[C@@H](O)[C@@H]1O	–	-0.194%
COc1cccc(Cn2ncc3c4sc(S(C)=O)cc4n(C)c3c2=O)c1 (stereo not given)	–	5.26%
